Compounds without any hit were thinned out: in the full panel of roughly 83,000, 20% have a hit.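 Single-concentration screen, 48 h exposure, 96-well plates. Endpoint: percent growth. Below 10 = active.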 Values without a mark were called inactive. The source made the active and inactive calls.

Test systems include RPMI-8226 leukemia; OVCAR-8 ovarian; OVCAR-5 ovarian; OVCAR-4 ovarian; SK-OV-3 ovarian; IGROV1 ovarian; OVCAR-3 ovarian; HS 578T breast; NCI/ADR-RES ovarian; T-47D breast; BT-549 breast; MDA-MB-435 melanoma; SW-620 colon; MCF7 breast; HCT-116 colon; HCC-2998 colon; KM12 colon; SR leukemia.
What all share (test): NCI-60 one-dose screen, 48 h (100 = growth as untreated, 0 = no growth, -100 = all killed)
Common to all, as to settings: 10 µM unless noted

Consider `COc1ccc(N=C2CSc3nnc(-c4cc(F)c(Cl)cc4Cl)n3N2)cc1`, for which the growth with RPMI-8226 leukemia is -23.5% (active); with OVCAR-8 ovarian it was 6.26% (active); in the assay on OVCAR-5 ovarian, -20.5% (active); in the assay on OVCAR-4 ovarian, -59.2% (active); with SK-OV-3 ovarian, -42.3% (active); in the assay with IGROV1 ovarian, -45.1% (active). The growth in the assay on OVCAR-3 ovarian was -74% (active); in the assay with HS 578T breast it was -43.8% (active); with NCI/ADR-RES ovarian, 9.18% (active); in the assay with T-47D breast, -20.1% (active); in the assay with BT-549 breast it was -21.2% (active); with MDA-MB-435 melanoma, -45.6% (active). The growth in the assay on SW-620 colon was -47.1% (active); with MCF7 breast, -34.3% (active); in the assay on HCT-116 colon it was -61.4% (active); in the assay on HCC-2998 colon it was -71.4% (active).

`COc1ccc(/C=C/c2nc(NCCCN(C)C)c3ccccc3n2)cc1`: the growth is 0.379% (active) in the assay on RPMI-8226 leukemia; 79.8% in the assay on OVCAR-8 ovarian; 76.9% in the assay with OVCAR-5 ovarian; 62.9% in the assay with OVCAR-4 ovarian; 121% in the assay with SK-OV-3 ovarian; 49.9% in the assay on IGROV1 ovarian. Further, the growth in the assay on OVCAR-3 ovarian was 79.4%; with HS 578T breast it was 90.5%; with NCI/ADR-RES ovarian, 87.9%; in the assay with T-47D breast, 81.1%; in the assay on BT-549 breast, 47.3%; in the assay on MDA-MB-435 melanoma, -57.9% (active). The growth was 4.57% (active) in the assay on SW-620 colon; -67% (active) with MCF7 breast; 38% in the assay on HCT-116 colon; 28.3% in the assay with HCC-2998 colon; 32.1% in the assay with KM12 colon.

Regarding `Cc1ccc(Nc2cc(Cl)c([N+](=O)[O-])cc2[N+](=O)[O-])cc1`, the growth with SR leukemia was 4.96% (active); with OVCAR-8 ovarian it was 26.8%; in the assay on OVCAR-5 ovarian it was 46.3%; with SK-OV-3 ovarian, 83.5%; with IGROV1 ovarian, 27.7%; in the assay on OVCAR-3 ovarian it was 0.375% (active). Also, the growth in the assay with HS 578T breast is 92.1%; with NCI/ADR-RES ovarian, 26.5%; with T-47D breast it was 1.27% (active); with BT-549 breast, 31.3%; in the assay with MDA-MB-435 melanoma, 10.2%; in the assay on SW-620 colon, 9.72% (active). For the same compound, the growth is 25.9% in the assay with MCF7 breast, 7.86% (active) with HCT-116 colon, 42.4% in the assay on HCC-2998 colon and 45.9% in the assay on KM12 colon.

In the case of `COc1ccccc1CNCCCN1C(=O)c2ccc3c4c(ccc(c24)C1=O)C(=O)N(CCCNCCCN)C3=O`, the growth in the assay with RPMI-8226 leukemia was 17.5%; with OVCAR-8 ovarian it was -24.4% (active); in the assay on OVCAR-5 ovarian it was 37.9%; with OVCAR-4 ovarian, -99.3% (active); in the assay on SK-OV-3 ovarian it was 34.7%; in the assay with IGROV1 ovarian, -2.92% (active). The growth is -19.3% (active) in the assay with OVCAR-3 ovarian; 30.7% in the assay with HS 578T breast; 33.7% in the assay with NCI/ADR-RES ovarian; -21.6% (active) in the assay on T-47D breast; 55% in the assay with BT-549 breast; -69.4% (active) in the assay on MDA-MB-435 melanoma. For the same compound, the growth in the assay with SW-620 colon was -7.85% (active); in the assay with MCF7 breast, -42.7% (active); in the assay with HCT-116 colon, -1.03% (active); with HCC-2998 colon, -5.58% (active); with KM12 colon it was 1.76% (active).

For the compound `C=CCN(CC#N)CC=C`, the growth was 93.2% in the assay on SR leukemia; 100% in the assay on OVCAR-8 ovarian; 102% in the assay with OVCAR-5 ovarian; 116% with SK-OV-3 ovarian; 120% in the assay on IGROV1 ovarian; 119% in the assay with OVCAR-3 ovarian. Further, the growth is 121% with HS 578T breast; 115% in the assay with NCI/ADR-RES ovarian; 101% in the assay with T-47D breast; 116% with BT-549 breast; 107% in the assay on SW-620 colon; 95% with MCF7 breast. In addition, the growth with HCT-116 colon was 98.1%; in the assay on HCC-2998 colon, 118%; in the assay with KM12 colon, 108%.

Take `CN1C(=O)NC(Cc2c[nH]c3c(Cl)cccc23)C1=O` (centres undefined): the growth in the assay on RPMI-8226 leukemia is 119%; in the assay on OVCAR-8 ovarian, 112%; in the assay on OVCAR-5 ovarian, 102%; with OVCAR-4 ovarian, 101%; in the assay with SK-OV-3 ovarian, 113%; with IGROV1 ovarian, 108%. Further, the growth is 90.8% in the assay on OVCAR-3 ovarian; 103% with HS 578T breast; 100% in the assay with NCI/ADR-RES ovarian; 111% in the assay on T-47D breast; 118% in the assay on BT-549 breast; 114% in the assay on MDA-MB-435 melanoma. Further, the growth is 112% with SW-620 colon; 96.2% with MCF7 breast; 108% in the assay with HCT-116 colon; 97.5% in the assay on HCC-2998 colon; 96.6% in the assay on KM12 colon.

Regarding `COc1ccc(-c2cnnn2-c2nonc2-n2cccc2)cc1`, the growth in the assay with RPMI-8226 leukemia is 27.9%; in the assay on OVCAR-8 ovarian, 31.3%; in the assay on OVCAR-5 ovarian, 37.2%; with OVCAR-4 ovarian it was 42.9%; in the assay on SK-OV-3 ovarian it was -4.76% (active); in the assay with IGROV1 ovarian, 28.9%. The growth in the assay on OVCAR-3 ovarian is -38.9% (active); with HS 578T breast it was -1.93% (active); in the assay on NCI/ADR-RES ovarian, 6.88% (active); in the assay on T-47D breast, 44.8%; with BT-549 breast it was 47.6%; with MDA-MB-435 melanoma it was -44.1% (active). Further, the growth was 19.1% with SW-620 colon; 14.5% in the assay on MCF7 breast; 8.3% (active) in the assay with HCT-116 colon; 6.73% (active) in the assay on HCC-2998 colon; 3.78% (active) in the assay on KM12 colon.

As to `COc1cnc2c(c1)C(=O)c1c-2n(CCCNC(C)C)c(=O)c2cc(Cl)ccc12`, the growth in the assay on RPMI-8226 leukemia is -59% (active); in the assay with OVCAR-8 ovarian, -41.6% (active); in the assay with OVCAR-5 ovarian, -56.1% (active); with OVCAR-4 ovarian, -77% (active); in the assay on SK-OV-3 ovarian, -5.05% (active); in the assay on IGROV1 ovarian, -57% (active). Further, the growth with OVCAR-3 ovarian was -78.3% (active); in the assay with HS 578T breast, 58.1%; in the assay on NCI/ADR-RES ovarian, -9.91% (active); in the assay on T-47D breast, -84.3% (active); in the assay with BT-549 breast, 30.9%; with MDA-MB-435 melanoma, -94.6% (active). The growth was -81.7% (active) in the assay with SW-620 colon, -58.6% (active) in the assay with MCF7 breast, -92.4% (active) in the assay on HCT-116 colon and -52.1% (active) with HCC-2998 colon.

For `O=C1/C=C/[C@@H](O)[C@@H]2C[C@@H](O)C[C@H]2/C=C/CCC[C@H]([C@@H](O)CO)O1`, the growth is 112% with RPMI-8226 leukemia; 82% in the assay on OVCAR-8 ovarian; 98.5% with OVCAR-5 ovarian; 72.8% in the assay on OVCAR-4 ovarian; 91.6% with SK-OV-3 ovarian; 98.5% with IGROV1 ovarian. The growth in the assay on OVCAR-3 ovarian is 86.7%; in the assay with HS 578T breast, 53.5%; in the assay on NCI/ADR-RES ovarian, 90.1%; with T-47D breast it was 81.8%; with BT-549 breast, 75.8%; with MDA-MB-435 melanoma, 83%. Besides, the growth in the assay on SW-620 colon is 104%; in the assay with MCF7 breast, 45.1%; in the assay with HCT-116 colon, 93.8%; with HCC-2998 colon, 84.6%; in the assay with KM12 colon, 63.5%.

Take `Cc1[nH]c2ccccc2c1C1=CC(=O)C=CC1=O`: the growth in the assay with SR leukemia was 12.2%; in the assay with OVCAR-8 ovarian it was 89.3%; in the assay on OVCAR-5 ovarian, 103%; in the assay with SK-OV-3 ovarian, 120%; with IGROV1 ovarian, 79.6%; in the assay with OVCAR-3 ovarian, 36.7%. Also, the growth in the assay with HS 578T breast was 99.7%; in the assay on NCI/ADR-RES ovarian it was 77%; in the assay on T-47D breast, 28.5%; in the assay on BT-549 breast it was 96.9%; in the assay on MDA-MB-435 melanoma, 38.9%; with SW-620 colon it was 69.2%. Besides, the growth in the assay on MCF7 breast is 55.3%; with HCT-116 colon, 82.4%; with HCC-2998 colon, 98.8%; in the assay with KM12 colon it was 88.2%.

The record behind these values is PubChem BioAssay (NCI).
